Results taken from the supplement of paper PMC12669032.

Experiments:
Assay in all cases: growth AUC relative to DMSO control (median of replicates) (fraction); higher = more growth (less inhibition), active = hit call of the paper
Conditions in all cases: 20 µM; 24 h;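 active = AUC reduced over 20% with Padj below 0.05 in at least 2 of 3 replicates; inactive = otherwise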
Coprococcus comes = system: Coprococcus comes
Summary of the method: (§1)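 Gut bacterial monocultures were grown anaerobically at 37 °C in mGAM, starting at OD600 0.05, with 20 µM compound (1% DMSO) in round-bottom 96-well plates under pierced gas-permeable seals. OD600 was read hourly for 24 h. Area under the growth curve (minimum OD set to 0) was normalised to the plate median of DMSO controls, or to row and column medians on the industrial chemical plate. The value is the median of three biological replicates grown on separate days.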

Escherichia coli ED1a = system: Escherichia coli ED1a
Summary of the method: as §1

Escherichia coli IAI1 = system: Escherichia coli IAI1
Summary of the method: as §1

Eubacterium rectale = system: Eubacterium rectale
Summary of the method: as §1

[1] = system: Fusobacterium nucleatum subsp. animalis
Summary of the method: as §1

Lactobacillus gasseri = system: Lactobacillus gasseri
Summary of the method: as §1

Lactobacillus paracasei = system: Lactobacillus paracasei
Summary of the method: as §1

Odoribacter splanchnicus = system: Odoribacter splanchnicus
Summary of the method: as §1

[2] = system: Parabacteroides distasonis
Summary of the method: as §1

Parabacteroides merdae = system: Parabacteroides merdae
Summary of the method: as §1

| Structure (SMILES) | growth AUC (Coprococcus comes) | growth AUC (Escherichia coli ED1a) | growth AUC (Escherichia coli IAI1) | growth AUC (Eubacterium rectale) | growth AUC [1] | growth AUC (Lactobacillus gasseri) | growth AUC (Lactobacillus paracasei) | growth AUC (Odoribacter splanchnicus) | growth AUC [2] | growth AUC (Parabacteroides merdae) |
| --- | --- | --- | --- | --- | --- | --- | --- | --- | --- | --- |
| CN1CSC(=S)N(C)C1 | 0.957 (inactive) | 0.991 (inactive) | 0.994 (inactive) | 1.06 (inactive) | 0.966 (inactive) | 1.07 (inactive) | 1.04 (inactive) | 0.988 (inactive) | 0.991 (inactive) | 0.976 (inactive) |
| CCc1nn(C)c(C(=O)NCc2ccc(Oc3ccc(C)cc3)cc2)c1Cl | 0.959 (inactive) | 0.986 (inactive) | 0.997 (inactive) | 0.96 (inactive) | 0.952 (inactive) | 1.1 (inactive) | 0.942 (inactive) | 0.896 (inactive) | 0.947 (inactive) | 0.975 (inactive) |
| CN(C)C(CSS(=O)(=O)c1ccccc1)CSS(=O)(=O)c1ccccc1 | 1.03 (inactive) | 0.97 (inactive) | 1.01 (inactive) | 1.53 (inactive) | 0.932 (inactive) | 0.85 (inactive) | 0.95 (inactive) | 0.98 (inactive) | 0.95 (inactive) | 0.992 (inactive) |
| O=S1OCC2C(CO1)C1(Cl)C(Cl)=C(Cl)C2(Cl)C1(Cl)Cl (stereo not given) | 1.03 (inactive) | 1.02 (inactive) | 1.04 (inactive) | 1.08 (inactive) | 1.13 (inactive) | 0.763 (inactive) | 1.05 (inactive) | 1.03 (inactive) | 1.1 (inactive) | 0.951 (inactive) |
| O=[N+]([O-])c1ccc(O)c([N+](=O)[O-])c1 | 0.904 (inactive) | 0.998 (inactive) | 0.998 (inactive) | 1.02 (inactive) | 0.927 (inactive) | 1.06 (inactive) | 0.97 (inactive) | 0.673 (inactive) | 0.948 (inactive) | 0.985 (inactive) |
| C[C@@H](Oc1ccc(Oc2cnc3cc(Cl)ccc3n2)cc1)C(=O)O | 1.05 (inactive) | 1.02 (inactive) | 1 (inactive) | 0.987 (inactive) | 1.08 (inactive) | 0.997 (inactive) | 1.04 (inactive) | 0.97 (inactive) | 0.983 (inactive) | 1.03 (inactive) |
| CCOP(=S)(OCC)Oc1cnc2ccccc2n1 | 0.989 (inactive) | 0.977 (inactive) | 0.977 (inactive) | 0.91 (inactive) | 0.995 (inactive) | 0.966 (inactive) | 1.01 (inactive) | 1.01 (inactive) | 0.589 (active) | 0.947 (inactive) |
| CNC(=O)O/N=C/C(C)(C)SC | 1.01 (inactive) | 1.01 (inactive) | 1.03 (inactive) | 0.966 (inactive) | 0.939 (inactive) | 1.12 (inactive) | 0.99 (inactive) | 1 (inactive) | 1.03 (inactive) | 0.961 (inactive) |
| CCOP(=S)(OCC)SCCS(=O)(=O)CC | 1.02 (inactive) | 1.05 (inactive) | 0.994 (inactive) | 1.02 (inactive) | 1 (inactive) | 0.903 (inactive) | 1.01 (inactive) | 1.06 (inactive) | 1.04 (inactive) | 0.991 (inactive) |
| O=S(=O)(Oc1ccc(Cl)cc1)c1ccc(Cl)cc1 | 1.01 (inactive) | 0.971 (inactive) | 1 (inactive) | 1.08 (inactive) | 1.09 (inactive) | 0.84 (inactive) | 0.926 (inactive) | 0.983 (inactive) | 0.761 (active) | 0.945 (inactive) |
| Clc1ccc(C2(Cn3cncn3)OCCO2)c(Cl)c1 | 0.966 (inactive) | 0.98 (inactive) | 0.979 (inactive) | 1.03 (inactive) | 0.988 (inactive) | 0.937 (inactive) | 0.946 (inactive) | 0.923 (inactive) | 1.01 (inactive) | 0.954 (inactive) |
| CCOP(=S)(OCC)SCn1nnc2ccccc2c1=O | 1.01 (inactive) | 1.01 (inactive) | 1.03 (inactive) | 1.02 (inactive) | 1.09 (inactive) | 1.01 (inactive) | 1.05 (inactive) | 0.926 (inactive) | 0.707 (active) | 0.946 (inactive) |
| Nc1ccc(Cl)cc1 | 1.03 (inactive) | 1.02 (inactive) | 1 (inactive) | 1.05 (inactive) | 1.08 (inactive) | 0.939 (inactive) | 0.955 (inactive) | 1.1 (inactive) | 1.05 (inactive) | 1.02 (inactive) |
| CCCCCCCCn1sccc1=O | 0.958 (inactive) | 0.944 (inactive) | 0.938 (inactive) | 0.868 (inactive) | 0.83 (inactive) | 0.757 (active) | 1.01 (inactive) | 0.597 (inactive) | 0.129 (active) | 0.00935 (active) |
| CC1(C)CCC(Cc2ccc(Cl)cc2)C1(O)Cn1cncn1 (stereo not given) | 0.982 (inactive) | 0.971 (inactive) | 0.98 (inactive) | 0.8 (inactive) | 1.08 (inactive) | 0.976 (inactive) | 1.02 (inactive) | 0.823 (inactive) | 0.927 (inactive) | 0.918 (inactive) |
| ClC1=C(Cl)C2(Cl)C3C(Cl)C=CC3C1(Cl)C2(Cl)Cl (stereo not given) | 0.989 (inactive) | 1.02 (inactive) | 1 (inactive) | 1.09 (inactive) | 1.12 (inactive) | 0.856 (inactive) | 0.967 (inactive) | 0.964 (inactive) | 0.842 (inactive) | 1.02 (inactive) |
| C[N+](C)(C)CCCl.[Cl-] | 1.05 (inactive) | 1.02 (inactive) | 1.03 (inactive) | 1.04 (inactive) | 1.11 (inactive) | 0.944 (inactive) | 1.05 (inactive) | 1.01 (inactive) | 1.06 (inactive) | 1.03 (inactive) |
| CO/C=C(/C(=O)OC)c1ccccc1Oc1cc(Oc2ccccc2C#N)ncn1 | 0.964 (inactive) | 0.991 (inactive) | 0.976 (inactive) | 0.948 (inactive) | 0.969 (inactive) | 0.908 (inactive) | 1.06 (inactive) | 0.959 (inactive) | 0.9 (inactive) | 0.955 (inactive) |
| CS(=O)(=O)c1cc(C(F)(F)F)ccc1C(=O)c1cnoc1C1CC1 | 1.02 (inactive) | 1.01 (inactive) | 1.01 (inactive) | 1.04 (inactive) | 0.93 (inactive) | 1.04 (inactive) | 0.826 (inactive) | 1.1 (inactive) | 1.05 (inactive) | 1.02 (inactive) |
| CCOP(=S)(OCC)SCn1c(=O)oc2cc(Cl)ccc21 | 1 (inactive) | 0.981 (inactive) | 0.974 (inactive) | 1 (inactive) | 0.93 (inactive) | 0.918 (inactive) | 0.994 (inactive) | 0.979 (inactive) | 0.892 (inactive) | 0.955 (inactive) |
| CCc1nn(C)c(C(=O)NCc2ccc(C(C)(C)C)cc2)c1Cl | 0.954 (inactive) | 0.974 (inactive) | 0.967 (inactive) | 1.01 (inactive) | 0.984 (inactive) | 0.913 (inactive) | 1.06 (inactive) | 0.956 (inactive) | 0.991 (inactive) | 0.918 (inactive) |
| CC(Cl)(Cl)C(=O)O | 0.998 (inactive) | 1.02 (inactive) | 0.98 (inactive) | 0.996 (inactive) | 1.02 (inactive) | 1.05 (inactive) | 0.977 (inactive) | 0.969 (inactive) | 1.02 (inactive) | 0.961 (inactive) |
| O=[N+]([O-])c1cc(C(F)(F)F)c(Cl)c([N+](=O)[O-])c1Nc1ncc(C(F)(F)F)cc1Cl | 0.953 (inactive) | 0.98 (inactive) | 0.986 (inactive) | 0.995 (inactive) | 0.885 (inactive) | 0.807 (inactive) | 0.578 (active) | 1.02 (inactive) | 0.905 (inactive) | 0.0369 (active) |
| CCCCOC(=O)N(C)SN(C)C(=O)Oc1cccc2c1OC(C)(C)C2 | 1 (inactive) | 1.07 (inactive) | 1.01 (inactive) | 1.2 (inactive) | 0.942 (inactive) | 0.966 (inactive) | 1.05 (inactive) | 1.03 (inactive) | 1.03 (inactive) | 1.01 (inactive) |
| CCNc1nc(NC(C)C)[nH]c(=O)n1 | 0.992 (inactive) | 1.03 (inactive) | 1.05 (inactive) | 0.992 (inactive) | 1.06 (inactive) | 1.03 (inactive) | 0.963 (inactive) | 0.994 (inactive) | 1.02 (inactive) | 1 (inactive) |
| CCCCNC(=O)n1c(NC(=O)OC)nc2ccccc21 | 1.04 (inactive) | 1.04 (inactive) | 0.977 (inactive) | 0.917 (inactive) | 0.976 (inactive) | 1.01 (inactive) | 0.997 (inactive) | 1.04 (inactive) | 0.945 (inactive) | 0.965 (inactive) |
| CCCCc1c(C)nc(NCC)nc1OS(=O)(=O)N(C)C | 0.996 (inactive) | 0.987 (inactive) | 1.01 (inactive) | 1.16 (inactive) | 0.968 (inactive) | 0.931 (inactive) | 0.987 (inactive) | 0.891 (inactive) | 0.598 (active) | 0.906 (inactive) |
